Screening results: PubChem BioAssay, National Center for Advancing Translational Sciences (NCATS)
GLA spleen mod – qHTS Assay for Inhibitors and Activators of Human alpha-Galactosidase From Spleen Homogenate; 240,000 tested, 0.008% active; Alpha-galactosidase A (Homo sapiens), P06280; human spleen homogenate, 4MU-alpha-Gal fluorescence, 40 min; Potency, µM (titrated, usually from 80 µM), most hits filed as inhibitors; AID 2107, 2009
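Human spleen homogenate (1 ug) as enzyme source, 4-methylumbelliferyl-alpha-D-galactopyranoside 1 mM final, citrate/phosphate pH 5.0 with 0.01% Tween-20. Compounds 40 min at 37C, NaOH/glycine stop; fluorescence Ex 365/Em 440, Hill-fit AC50.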
HPGD block – qHTS Assay for Inhibitors of HPGD (15-Hydroxyprostaglandin Dehydrogenase); Potency, µM, usual class: inhibitors; purified HPGD, NADH fluorescence kinetic, PGE2 substrate; 15-hydroxyprostaglandin dehydrogenase [NAD(+)] (Homo sapiens), P15428; 150,000 tested, 4.3% active; active = well fitted inhibition curve with a large enough effect, not every such curve was filed as active; inconclusive = small, poorly fitted or top-dose-only effect, or another doubt; inactive = no such curve, though single readings can be large or run the other way
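20 nM HPGD preincubated 15 min at room temperature with compound in 50 mM Tris-HCl pH 8, 0.01% Tween 20. Started with 1 mM NAD+ and 30 uM prostaglandin E2; NADH fluorescence (360/450 nm) read 5 times over 30-s intervals, last minus first.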
PNC inhibitor – High Content Assay for Compounds that inhibit the Assembly of the Perinucleolar Compartment. PC3M PTB-GFP, PNC prevalence imaging, 16 h; hits give low values. activity change (PNC), negative = inhibition, % at 10 µM. 140,000 tested, 3.1% active;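 active = readout at or below -70, meaning at least 70% loss of cells showing the perinucleolar compartment, a nuclear body marking cancer cells; inconclusive = readout between -30 and a set limit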
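PC3M cells stably expressing PTB-GFP, 750–1000 cells/well, treated 16 h at 37 °C with compound (23 nl of library stock), in duplicate. After paraformaldehyde fixation and Hoechst stain, imaged at 20x; PNC prevalence scored by image analysis.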
ALOX12 inhib – qHTS Assay for Inhibitors of 12-hLO (12-human lipoxygenase). Polyunsaturated fatty acid lipoxygenase ALOX12 (Homo sapiens), P18054. purified 12-hLO, xylenol orange hydroperoxide absorbance. Potency, µM (highest dose often 57.1 µM), usual class: inhibitors. 150,000 tested, 0.12% active. AID 1452, 2008; also: nearly all actives have a fitted effect of over 55% in size
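Lipoxygenase turnover measured by absorbance at 573 and 405 nm after Fe-XO development. Human 12hLO 150 nM, arachidonate 40 uM, pH 7.0 Hepes buffer with detergent; 15 min compound preincubation, 30 min reaction.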
GLA inh pH 4.5 – qHTS Assay for Inhibitors of Human alpha-Galactosidase at pH 4.5 | Alpha-galactosidase A (Homo sapiens), P06280 | purified enzyme, 4-MU-alpha-Gal fluorescence, pH 4.5 | activity change, negative = inhibition, % at 105 µM | AID 1467, 2008 | 230,000 tested, under 10 active
Target sequence (P06280 whole entry, looked up): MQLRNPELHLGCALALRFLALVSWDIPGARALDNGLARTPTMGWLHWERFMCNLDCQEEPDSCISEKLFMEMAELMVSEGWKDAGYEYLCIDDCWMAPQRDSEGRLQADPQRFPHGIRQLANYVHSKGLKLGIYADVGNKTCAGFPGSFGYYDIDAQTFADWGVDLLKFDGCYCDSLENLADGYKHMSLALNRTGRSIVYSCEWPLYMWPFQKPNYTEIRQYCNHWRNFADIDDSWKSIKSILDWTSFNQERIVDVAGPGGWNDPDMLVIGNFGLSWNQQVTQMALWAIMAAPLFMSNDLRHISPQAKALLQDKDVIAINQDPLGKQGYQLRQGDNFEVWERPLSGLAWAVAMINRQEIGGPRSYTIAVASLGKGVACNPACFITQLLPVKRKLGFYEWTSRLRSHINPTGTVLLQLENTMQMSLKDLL
ALDH1A1 block – qHTS Assay for Inhibitors of Aldehyde Dehydrogenase 1 (ALDH1A1) | Aldehyde dehydrogenase 1A1 (Homo sapiens), P00352 | Purified ALDH1A1, NADH fluorescence, propionaldehyde substrate | Potency, µM (highest dose often 75.3 µM), usual class: inhibitors | 220,000 tested, 7.3% active | AID 1030, 2008; active = well fitted inhibition curve with a large enough effect, not every such curve was filed as active; inconclusive = small, poorly fitted or top-dose-only effect, or another doubt; inactive = no such curve, though single readings can be large or run the other way
Large screens that a line does not name were inactive. Shown are actives, neighbours in structure and some others; about 10% of the full set was active somewhere. Unless noted, calls follow the shape of the dose curve; as a rule, active = well fitted curve in the direction sought with a large enough effect; inconclusive = small, poorly fitted or top-dose-only effect, or another doubt; inactive = no such curve, though single readings can be large; an effect the other way counts as inactive or inconclusive.

O=C(NC(=S)Nc1cc(C(F)(F)F)ccc1Cl)c1ccccc1	ALDH1A1 block 25µM
O=C(O)c1ccc(B(O)O)cc1	none (no result: PNC inhibitor)
COc1ccc(/C=C(\C#N)C(N)=O)c(OC)c1	none (no result: GLA spleen mod, PNC inhibitor, GLA inh pH 4.5)
CCOc1ccc(N(CC(=O)Nc2ccc(OC)cc2)S(=O)(=O)c2c(C)noc2C)cc1	none
COCCCNC(=O)/C(C#N)=C1\N=C(NC(=O)c2cccs2)c2ccccc21	ALDH1A1 block 3.98µM (no result: HPGD block, PNC inhibitor, ALOX12 inhib)
Cc1ccc(S(=O)(=O)N(CC(=O)Nc2cccc(N(C)S(C)(=O)=O)c2)c2ccc(Cl)c(Cl)c2)cc1	PNC inhibitor inconclusive
CC1CCCN(c2ccc(C(=O)NCc3cccs3)cn2)C1 (stereo not drawn)	HPGD block 28µM, PNC inhibitor inconclusive, ALDH1A1 block inconclusive
COc1cccc(C(=O)NC(=S)Nc2ccc(N3CCCC3)cc2)c1	ALOX12 inhib 16µM, ALDH1A1 block 9.5µM
O=C(COCCOCC(=O)N(c1ccccn1)C1CCCCC1)N(c1ccccn1)C1CCCCC1	PNC inhibitor -100
O=c1[nH]cnc2c1sc1nc(-c3ccccc3)c3c(c12)CCCC3	none
CCCOc1cc(C)nc(-c2ccccc2O)n1	ALDH1A1 block 10µM (no result: HPGD block)
O=C(Nc1ccc(Cl)cc1C(=O)N1CCOCC1)c1cccc([N+](=O)[O-])c1	none
CCN(/C=N/c1sc2c(c1C#N)CCCCC2)CC	ALDH1A1 block inconclusive
CC/C(C)=N\N=C\c1c(O)n(CC)c2cc(C3=NNC(=O)CC3)ccc12	HPGD block 32µM, ALDH1A1 block inconclusive
CCC(=O)Nc1cccc(Br)c1	PNC inhibitor -115.7
Cc1c(NC(=S)N/N=C/c2ccc(N(C)C)cc2)c(=O)n(-c2ccccc2)n1C	HPGD block inconclusive, ALDH1A1 block inconclusive
COc1ccccc1/C=N/N1C(=O)C2C3C=CC(CC3)C2C1=O (stereo not drawn)	ALDH1A1 block 7.08µM (no result: HPGD block, PNC inhibitor, ALOX12 inhib)
CCOC(=O)c1cccc(-n2c(-c3ccc(OC)cc3)nc3nc4ccccc4nc32)c1	HPGD block inconclusive, GLA inh pH 4.5 inconclusive, ALDH1A1 block inconclusive
COc1ccc(-n2nc(C(=O)NCc3ccco3)c3ccccc3c2=O)cc1	HPGD block inconclusive, PNC inhibitor -83.9, ALDH1A1 block inconclusive
CCOC(=O)CSc1nc2ccccc2c(=O)n1Cc1ccco1	ALDH1A1 block inconclusive
Cc1c(C(=O)O)oc2ccc(S(=O)(=O)N3CC(C)CC(C)C3)cc12 (stereo not drawn)	HPGD block inconclusive
Clc1ccc(Cl)c(SCCCN2CCNCC2)c1	none (no result: GLA spleen mod, PNC inhibitor, GLA inh pH 4.5)
COc1ccc(C(=O)Nc2sc(C)c(C)c2CN2CC(C)OC(C)C2)cc1 (stereo not drawn)	none (no result: HPGD block)
CC(C)(C)Nc1ncnc2c1cnn2-c1ccccc1	HPGD block 25.1µM, PNC inhibitor inconclusive
Cc1ccc(NC(=O)CN2C(=O)NC3(CCC(C)CC3)C2=O)c(Cl)c1 (stereo not drawn)	PNC inhibitor -126.9
O=C(NCc1ccccn1)C(=O)C1C(=O)Nc2ccccc21 (stereo not drawn)	ALDH1A1 block inconclusive (no result: HPGD block, PNC inhibitor, ALOX12 inhib)
COc1cccc(CN2CCN(S(=O)(=O)c3ccc(Br)cc3)CC2)c1	none
O=C(NCCNC(=O)C(c1ccccc1)c1ccccc1)c1ccco1	PNC inhibitor inconclusive, ALDH1A1 block 40µM
CCN(CC)C(=O)CC(c1ccccc1)c1ccco1 (stereo not drawn)	GLA spleen mod inconclusive, HPGD block 16µM
CC(C)=CCc1c(O)cc2oc(C)cc(=O)c2c1O	HPGD block 4.47µM (no result: PNC inhibitor)
